# Measured values taken from ChEMBL document CHEMBL4513216, “Probing the Open Global Health Chemical Diversity Library for Multistage-Active Starting Points for Next-Generation Antimalarials” (ACS Infect Dis, 2020).
# Among all 69,000 compounds or so, about 8,600 (12%) showed an effect of 50% or more. The sample as a whole holds a higher share of strong results than the screen did.
# Test system: Plasmodium berghei
# Assay: Screen against P. berghei liver stage (PbLuc), transformed with Luciferase, at 10uM
# Assay type: functional, HepG2
# Conditions: tested at 10 uM
row,Structure (SMILES),INHIBITION
1,COCc1ccc(C(=O)NCCCNc2ccc(C(F)(F)F)cn2)cc1,24.15%
2,Cc1cccc(CN2C[C@@H]3OCCN(c4ccnc(N(C)C)n4)[C@@H]3C2)c1,77.5%
3,COc1cccc(C(=O)N2C[C@@H]3CC[C@H]2CN(Cc2cscn2)C3)c1,7.3%
4,CN(C)c1nccc(C2CCCCN2Cc2cnn3cccnc23)n1 (centres undefined),-29.9%
5,CCS(=O)(=O)N1CCC(NC(=O)c2ccccc2O)CC1,-33.32%
6,O=C(CCn1ccccc1=O)Nc1ccc(C(=O)O)cc1,12.7%
7,COCCN(Cc1sccc1C)C(=O)COc1cccnc1,-32.6%
8,O=C(NCCNc1ncccn1)N1CCCC1,-0.113%
9,CCc1nc(CN2CCCN(C(=O)c3ccccc3)CC2)cs1,-155%
10,CSc1ccc(C(C(=O)O)N2CCCC2)cc1 (centres undefined),34.9%
11,CN(C)CC(C)(C)Cn1cnc(-c2ccccc2)c1-c1cccc(O)c1,-39.3%
12,COC1CCCN(C(=O)NCC(C)(C)SC)C1 (centres undefined),32%
13,CCc1nc(C(=O)N2CC(C)CN(C)c3ccccc32)c[nH]1 (centres undefined),-15%
14,Cc1cc(C(=O)N2CCOC(c3nc(C(C)C)n[nH]3)C2)no1 (centres undefined),25.1%
15,c1ccc(N2CCOCC3(CCCN(c4nccs4)C3)C2)nc1 (centres undefined),19.8%
16,CC(C)(C)c1cnc(CN2CCN(c3ncccn3)CC2)o1,24.3%
17,COc1cccc(C2CCN2C(=O)c2cc(C(C)C)on2)c1 (centres undefined),55.5%
18,CCc1cnc(NCC(C)Oc2cccnc2)nc1 (centres undefined),-5.19%
19,O=C(NCCNc1ccc(C(F)(F)F)cn1)c1cncc(Br)c1,26.1%
20,CN(C)C(=O)CN1CCC2(CC1)C[C@@H](O)[C@H](c1ccccc1)NC2=O,22%
21,Cc1cc(F)ccc1S(=O)(=O)N1C[C@@H](C)[C@@](C)(O)C1,52.5%
22,Cc1ccccc1CNC(=O)CN1CCCC(Cc2nccn2C)C1 (centres undefined),-50.8%
23,CN(Cc1ccco1)Cc1ccccc1CNC(=O)c1c[nH]nn1,-1.28%
24,COc1ccc(CC(=O)NCC(O)c2sccc2C)cc1OC (centres undefined),53.8%
25,COc1ccc(-c2nc(CN3CCc4cncnc4C3)no2)cc1,5.72%

row,Structure (SMILES),INHIBITION
1,CCn1c(Cn2cncn2)nnc1C1CCN(CCN)CC1,43.8%
2,CN(C)C[C@H]1OC[C@@H]2CCN(C(=O)c3cccn3C)C[C@@H]21,4.2%
3,COc1ccc(COCC(O)CNC(=O)c2ccc(C#N)cc2)cc1 (centres undefined),46.2%
4,CN(C)CC1(O)CCN(Cc2cnc3c(-c4ccccc4)cnn3c2)C1 (centres undefined),20.2%
5,Cc1ncc(C(=O)N2CCCC(C(=O)CCc3ccccc3)C2)s1 (centres undefined),16.3%
6,OCCc1ncnn1Cc1cccc(Cl)c1,0.426%
7,c1ccc(-c2nnc3sc(CCN4CCCC4)nn23)cc1,54.3%
8,CCc1noc(C2CCCCN2C(=O)c2ccc(C)o2)n1 (centres undefined),45.8%
9,CN(Cc1nnc2n1CCC2)C(=O)c1ccc2c(c1)OCO2,16.8%
10,Cn1cc(CN2CCCC(c3nc(O)cc(-c4cccs4)n3)C2)cn1 (centres undefined),-15.1%
11,Cc1ccnc(NC(=O)c2cccc(OCc3nnnn3C)c2)c1,39.8%
12,CCCSc1ncc(CN(C)CCN2CCCCC2)cn1,32.3%
13,CNc1cc(C2CCCN2C(=O)CCc2ccccc2F)ccn1 (centres undefined),22%
14,Cc1nnc2n1CCN(C(=O)c1cc(Cl)c(Br)[nH]1)C2,-33.32%
15,CCn1nc2c(cc1=O)CN(Cc1nc(C)c(C)o1)CC2,-29.7%
16,NC(=O)c1ccc(C2CCCN2C(=O)CCn2nnc3ccccc32)s1 (centres undefined),7.6%
17,CN(C)C(=O)CN1CCC2(CC1)COc1ccccc1S(=O)(=O)N(C)C2,17.4%
18,COCCN1C(=O)[C@@H]2CC[C@H]1CN(S(=O)(=O)c1ccc(C#N)cc1)C2,39.1%
19,Fc1ccc(CN2CCC3(CC2)CC(c2cccnc2)CO3)cc1 (centres undefined),15.4%
20,C1CC(c2noc(C3CC3)n2)N(Cc2nnc(C3CC3)o2)C1 (centres undefined),15.75%
21,O=C(NCc1ccncc1)c1nc2c(o1)CN(C(=O)c1cccnc1)C2,29%
22,Cc1cnn(CC2CCCN2Cc2noc(C)n2)c1 (centres undefined),9.14%
23,N#Cc1cnc(N2Cc3cnn(Cc4ccc(F)cc4)c3C2)nc1N,61.2%
24,Cc1nn(CCC(=O)NC2CCS(=O)(=O)C2)c(C)c1Br (centres undefined),-8%
25,CCOC[C@@]12CCC[C@@H]1CN(C(=O)COc1ccccc1OC)C2,10.4%

row,Structure (SMILES),INHIBITION
1,c1ccc2nc(CN3CCCC3c3noc(C4CC4)n3)ccc2c1 (centres undefined),54.7%
2,CCc1cc(N(C)Cc2ccnc(C)c2)n2nc(C)c(C)c2n1,73.5%
3,Cc1cccc(CN2CC3(CCN(Cc4ccco4)CC3)OCC2=O)n1,-16.2%
4,CN(C)CCOCC1CN(Cc2cccs2)Cc2ccnn2C1 (centres undefined),33.4%
5,Cc1cc(C(=O)CN2C(=O)c3ccccc3CS2(=O)=O)c(C)[nH]1,56.4%
6,O=C(NCc1nncn1-c1ccccc1)C1CCCC1,11.9%
7,CC(C)NC(=O)c1cc2c(s1)CCN2c1ncccn1,-21.3%
8,COc1cc(N2CC[C@@H](O)[C@@H]2Cc2cccnc2)ncn1,85.8%
9,COCCN1C(=O)[C@@H]2CC[C@H]1CN(Cc1nnc(-c3ccccc3)o1)C2,-24.5%
10,CC(C)n1cc(CN2CCCN(C(=O)C(C)n3cccn3)CC2)cn1 (centres undefined),38.5%
11,O=C(c1ccoc1)N1CC[C@@H]2O[C@H](COCc3ccccn3)CC[C@@H]21,34.1%
12,CCS(=O)(=O)N1CCOC2(CCCN(Cc3ccccn3)C2)C1 (centres undefined),-28.1%
13,CCSc1ncc(CN2CCC(O)(CN3CCOCC3)C(C)(C)C2)cn1 (centres undefined),81%
14,CCC1=NC2(CCC(C(=O)Nc3ccc(F)cc3)CC2)C(=O)N1C (centres undefined),42.4%
15,Cc1cccc(S(=O)(=O)NC(=O)CN(C)Cc2ccccc2)c1,55.1%
16,Cc1ncc(C(=O)N2CCCC(Cc3nccs3)C2)cn1 (centres undefined),29.3%
17,CN1CCC2(COCCN(Cc3cccc(C#N)c3)C2)C1 (centres undefined),89.6%
18,O=C(CC1CC1)N1CCC2(COCc3cnc(-c4ccccc4)nc32)C1 (centres undefined),-21.1%
19,CCOC(=O)c1ccc(S(=O)(=O)NCc2cccnc2N(C)C)cc1,83.2%
20,O=C(NCc1ccc(Cl)cc1Cl)NCC1(O)CCSC1 (centres undefined),31.2%
21,CC(C)n1cnnc1CNC(=O)c1cnn(Cc2ccccc2)c1,-24.4%
22,Cc1cccc(CN2C(=O)CCC23CCN(C(=O)c2ccco2)CC3)n1,-24.5%
23,CCn1nc(C)c(CN2CCC(c3ccc(C(=O)O)cc3)C2)c1C (centres undefined),27.9%
24,O=C(c1ccc[nH]1)N1CCCC2(CCCN2Cc2cccnc2)C1 (centres undefined),12.1%
